In experiment [1] the target is Cytochrome P450 2D6 (Homo sapiens) (UniProt P10635). In words: Cytochrome P450 Family 2 Subfamily D Member 6 (CYP2D6) small molecule antagonists: luciferase reporter qHTS assay (AID 1671196). Further: nearly all actives have a fitted effect of over 50% in size. Further: potency means the concentration at half of the fitted maximal effect. On activity change, negative = inhibition: series mostly up to about 120 µM. In outline:
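P450-Glo format: CYP2D6 converts a proluciferin substrate to luciferin in an NADPH-driven reaction lasting 1 h at room temperature. Light output, proportional to CYP2D6 activity, reflects interference by test chemicals.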

Experiment [2] deals with Cytochrome P450 2C19 (Homo sapiens) (UniProt P33261). Briefly: Cytochrome P450 Family 2 Subfamily C Member 19 (CYP2C19) small molecule antagonists: luciferase reporter qHTS assay (AID 1671197). Further: nearly all actives have a fitted effect of over 65% in size. Further: potency means the concentration at half of the fitted maximal effect. On activity change, negative = inhibition: series mostly up to about 120 µM. An outline of the steps: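 Quantitative high-throughput screen of the Tox21 library using CYP2C19 with proluciferin substrate. Reaction: NADPH regeneration, 37C, 1 h, after 10 min compound preincubation at room temperature. Readout: luminescence.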
Background: Reporter assays use an easily measured gene product as a stand-in for the process of interest.

The target of experiment [3] is Cytochrome P450 2C9 (Homo sapiens) (UniProt P11712). Briefly: Cytochrome P450 Family 2 Subfamily C Member 9 (CYP2C9) small molecule antagonists: luciferase reporter qHTS assay (AID 1671198). Further: nearly all actives have a fitted effect of over 50% in size. Further: potency means the concentration at half of the fitted maximal effect. On activity change, negative = inhibition: series mostly up to about 120 µM. In outline: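 P450-Glo proluciferin substrate with CYP2C9 enzyme; 10 min RT preincubation, then NADPH regeneration 1 h at 37C; luciferin detection reagent 20 min RT, luminescence in relative luminescence units.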

The target in experiment [4] is Cytochrome P450 1A2 (Homo sapiens) (UniProt P05177). In words: Cytochrome P450 Family 1 Subfamily A Member 2 (CYP1A2) small molecule antagonists: luciferase reporter qHTS assay (AID 1671199). Further: nearly all actives have a fitted effect of over 50% in size. Further: potency means the concentration at half of the fitted maximal effect. On activity change, negative = inhibition: series mostly up to about 120 µM. An outline of the steps:
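Inhibition of CYP1A2 conversion of proluciferin to luciferin, detected by luminescence. Reaction run 1 h at room temperature with NADPH regeneration after brief compound preincubation.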

The target of experiment [5] is Voltage-gated inwardly rectifying potassium channel KCNH2 (Homo sapiens) (UniProt Q12809). Briefly: Human Ether-a-go-go-Related Gene (hERG) channel small molecule antagonists: fluorescence cell-based qHTS assay (AID 1671200). Further: nearly all actives have a fitted effect of over 50% in size. Further: potency means the concentration at half of the fitted maximal effect.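 On activity change, negative = inhibition: hERG-expressing U2OS cells given a thallium stimulus after FluxOR II dye loading; series mostly up to about 77 µM.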 In outline:
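Cell line hERG-U2OS; dye FluxOR II, 1 h RT dark; Tl+ stimulus; ex 480/em 540 nm, read each second for 2 min.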

Experiment [6] concerns the target Cytochrome P450 3A4 (Homo sapiens) (UniProt P08684). In words: Cytochrome P450 Family 3 Subfamily A Member 4 (CYP3A4) small molecule antagonists: luciferase reporter qHTS assay (AID 1671201). Further: nearly all actives have a fitted effect of over 50% in size. Further: potency means the concentration at half of the fitted maximal effect. On activity change, negative = inhibition: series mostly up to about 120 µM. In outline: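 Room-temperature assay throughout: 10 min compound–enzyme/substrate preincubation, 1 h reaction after NADPH regeneration solution, 20 min detection. Luciferin formed from proluciferin substrate is quantified by luminescence.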

Experiment [7] addresses Nuclear receptor subfamily 1 group I member 2 (Rattus norvegicus) (UniProt Q9R1A7). Briefly: Rat pregnane X receptor (rPXR) activation by small molecules, qHTS assay (AID 1346983). Further: nearly all actives have a fitted effect of over 20% in size. As to conditions: rPXR luciferase reporter cells, One-Glo luminescence, 24 h; max activation: active compounds read high. In outline:
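Cell-based rPXR activation assay: rPXR cells, 2,000 per well, rested 5hr at 37 C, then exposed to compounds in DMSO for 24 hr at 37 C. Luciferase activity read by One-Glo luminescence after 30 min at room temperature.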
A general note: In qHTS, concentration-response curves come from the screen itself.

Results filed as inconclusive are left out. Values without a mark were called inactive. Active and inactive are the calls of the source. The call rests on the fitted dose curve; in most records, active means well fitted curve in the direction sought with a large enough effect in the repeat runs; inconclusive means weak or mixed curves; inactive means no such curve, though single readings can be large; an effect the other way counts as inactive or inconclusive.
On the % scale 0 is the no-effect control and ±100 the full control effect.

Cytochrome P450 2C9 (Homo sapiens), sequence (P11712 whole entry, looked up): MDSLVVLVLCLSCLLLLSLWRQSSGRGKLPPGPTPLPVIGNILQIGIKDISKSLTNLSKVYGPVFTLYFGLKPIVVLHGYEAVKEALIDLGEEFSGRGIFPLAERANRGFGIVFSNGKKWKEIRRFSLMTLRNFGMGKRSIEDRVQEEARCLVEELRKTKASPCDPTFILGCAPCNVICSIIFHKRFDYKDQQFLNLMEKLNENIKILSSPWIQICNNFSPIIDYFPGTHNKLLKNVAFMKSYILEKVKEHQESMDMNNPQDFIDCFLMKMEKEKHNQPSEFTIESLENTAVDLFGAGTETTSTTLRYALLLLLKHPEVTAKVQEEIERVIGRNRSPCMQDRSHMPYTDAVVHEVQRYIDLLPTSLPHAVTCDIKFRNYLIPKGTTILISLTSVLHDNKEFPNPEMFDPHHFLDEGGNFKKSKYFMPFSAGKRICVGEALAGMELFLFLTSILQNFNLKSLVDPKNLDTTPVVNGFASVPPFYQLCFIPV
Cytochrome P450 2C19 (Homo sapiens), sequence (P33261 whole entry, looked up): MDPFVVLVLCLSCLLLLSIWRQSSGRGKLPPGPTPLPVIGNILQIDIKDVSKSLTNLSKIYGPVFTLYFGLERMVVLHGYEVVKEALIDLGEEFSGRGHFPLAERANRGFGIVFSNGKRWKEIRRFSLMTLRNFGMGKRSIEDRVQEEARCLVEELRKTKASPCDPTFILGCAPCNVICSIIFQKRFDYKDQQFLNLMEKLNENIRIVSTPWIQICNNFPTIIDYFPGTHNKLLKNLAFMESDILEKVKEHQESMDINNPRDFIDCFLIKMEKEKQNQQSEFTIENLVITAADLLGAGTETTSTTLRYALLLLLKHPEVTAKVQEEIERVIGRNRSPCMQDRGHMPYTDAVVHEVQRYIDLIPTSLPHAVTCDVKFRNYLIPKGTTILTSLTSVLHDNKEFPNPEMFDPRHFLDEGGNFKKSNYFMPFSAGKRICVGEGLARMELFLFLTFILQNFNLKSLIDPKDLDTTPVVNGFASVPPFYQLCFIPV
Cytochrome P450 1A2 (Homo sapiens), sequence (P05177 whole entry, looked up): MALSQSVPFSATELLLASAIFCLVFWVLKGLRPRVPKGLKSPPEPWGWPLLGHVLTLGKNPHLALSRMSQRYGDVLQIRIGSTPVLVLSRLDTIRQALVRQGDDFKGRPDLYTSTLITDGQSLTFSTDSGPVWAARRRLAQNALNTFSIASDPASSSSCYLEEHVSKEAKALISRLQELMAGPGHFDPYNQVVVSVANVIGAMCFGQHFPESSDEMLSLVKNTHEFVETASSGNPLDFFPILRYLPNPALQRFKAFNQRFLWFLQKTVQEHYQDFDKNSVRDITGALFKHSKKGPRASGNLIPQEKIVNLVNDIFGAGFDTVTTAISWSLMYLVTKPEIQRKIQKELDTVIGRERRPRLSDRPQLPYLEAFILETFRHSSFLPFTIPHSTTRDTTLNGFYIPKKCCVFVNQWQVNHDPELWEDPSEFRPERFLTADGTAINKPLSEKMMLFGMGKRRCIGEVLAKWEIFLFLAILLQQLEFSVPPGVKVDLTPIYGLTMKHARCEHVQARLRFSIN
Voltage-gated inwardly rectifying potassium channel KCNH2 (Homo sapiens), sequence (Q12809 whole entry, looked up): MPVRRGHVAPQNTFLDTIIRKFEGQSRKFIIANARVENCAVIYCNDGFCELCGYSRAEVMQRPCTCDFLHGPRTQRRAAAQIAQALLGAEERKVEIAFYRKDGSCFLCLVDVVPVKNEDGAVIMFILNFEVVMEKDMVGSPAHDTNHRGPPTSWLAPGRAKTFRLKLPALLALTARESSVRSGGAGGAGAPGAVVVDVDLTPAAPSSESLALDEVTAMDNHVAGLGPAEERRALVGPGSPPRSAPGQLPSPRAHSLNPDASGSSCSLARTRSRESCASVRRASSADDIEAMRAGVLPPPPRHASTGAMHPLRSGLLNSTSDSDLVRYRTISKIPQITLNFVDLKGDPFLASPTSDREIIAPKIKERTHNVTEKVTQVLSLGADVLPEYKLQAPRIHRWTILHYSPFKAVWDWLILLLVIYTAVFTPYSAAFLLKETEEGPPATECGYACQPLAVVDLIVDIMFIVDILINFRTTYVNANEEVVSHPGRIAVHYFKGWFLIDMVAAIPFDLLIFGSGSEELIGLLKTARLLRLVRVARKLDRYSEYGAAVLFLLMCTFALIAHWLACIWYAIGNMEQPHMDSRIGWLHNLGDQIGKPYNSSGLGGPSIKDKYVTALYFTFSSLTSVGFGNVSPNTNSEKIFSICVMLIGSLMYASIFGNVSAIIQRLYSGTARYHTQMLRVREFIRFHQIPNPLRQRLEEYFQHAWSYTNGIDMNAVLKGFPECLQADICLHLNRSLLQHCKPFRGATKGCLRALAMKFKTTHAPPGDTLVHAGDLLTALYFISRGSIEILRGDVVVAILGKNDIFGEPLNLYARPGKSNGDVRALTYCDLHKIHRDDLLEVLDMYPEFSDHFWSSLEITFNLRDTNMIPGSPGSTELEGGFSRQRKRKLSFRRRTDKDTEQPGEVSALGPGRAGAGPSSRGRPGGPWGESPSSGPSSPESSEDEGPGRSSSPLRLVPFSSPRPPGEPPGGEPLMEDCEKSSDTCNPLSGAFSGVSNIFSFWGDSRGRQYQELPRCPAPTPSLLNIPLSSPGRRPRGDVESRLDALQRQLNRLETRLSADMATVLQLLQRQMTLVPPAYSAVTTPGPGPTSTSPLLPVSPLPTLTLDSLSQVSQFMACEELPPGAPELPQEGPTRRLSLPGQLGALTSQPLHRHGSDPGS
Cytochrome P450 2D6 (Homo sapiens), sequence (P10635 whole entry, looked up): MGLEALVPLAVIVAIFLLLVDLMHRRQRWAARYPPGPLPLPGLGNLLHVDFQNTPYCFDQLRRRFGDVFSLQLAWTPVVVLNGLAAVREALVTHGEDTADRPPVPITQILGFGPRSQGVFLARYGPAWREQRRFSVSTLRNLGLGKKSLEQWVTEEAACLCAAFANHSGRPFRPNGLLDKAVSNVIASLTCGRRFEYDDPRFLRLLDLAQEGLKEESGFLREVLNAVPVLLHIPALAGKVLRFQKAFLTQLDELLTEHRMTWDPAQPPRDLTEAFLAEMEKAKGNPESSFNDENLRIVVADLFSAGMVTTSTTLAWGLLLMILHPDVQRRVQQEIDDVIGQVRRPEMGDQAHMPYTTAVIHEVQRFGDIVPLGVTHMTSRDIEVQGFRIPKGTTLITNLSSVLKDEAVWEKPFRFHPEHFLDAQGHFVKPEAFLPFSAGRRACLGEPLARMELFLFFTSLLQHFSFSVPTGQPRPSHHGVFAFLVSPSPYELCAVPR
Cytochrome P450 3A4 (Homo sapiens), sequence (P08684 whole entry, looked up): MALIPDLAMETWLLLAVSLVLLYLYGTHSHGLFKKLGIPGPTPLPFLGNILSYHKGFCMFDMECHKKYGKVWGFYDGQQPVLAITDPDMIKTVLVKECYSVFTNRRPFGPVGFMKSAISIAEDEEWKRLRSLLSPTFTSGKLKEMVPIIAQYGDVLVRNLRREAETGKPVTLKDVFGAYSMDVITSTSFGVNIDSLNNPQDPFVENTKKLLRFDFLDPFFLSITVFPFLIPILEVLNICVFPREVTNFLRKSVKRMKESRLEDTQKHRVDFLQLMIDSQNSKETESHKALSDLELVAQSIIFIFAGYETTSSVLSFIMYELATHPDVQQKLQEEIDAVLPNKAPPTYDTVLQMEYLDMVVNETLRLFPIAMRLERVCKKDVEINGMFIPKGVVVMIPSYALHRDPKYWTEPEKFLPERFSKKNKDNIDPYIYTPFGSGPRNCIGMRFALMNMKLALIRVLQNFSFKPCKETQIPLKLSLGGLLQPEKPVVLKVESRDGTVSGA
Nuclear receptor subfamily 1 group I member 2 (Rattus norvegicus), sequence (Q9R1A7 whole entry, looked up): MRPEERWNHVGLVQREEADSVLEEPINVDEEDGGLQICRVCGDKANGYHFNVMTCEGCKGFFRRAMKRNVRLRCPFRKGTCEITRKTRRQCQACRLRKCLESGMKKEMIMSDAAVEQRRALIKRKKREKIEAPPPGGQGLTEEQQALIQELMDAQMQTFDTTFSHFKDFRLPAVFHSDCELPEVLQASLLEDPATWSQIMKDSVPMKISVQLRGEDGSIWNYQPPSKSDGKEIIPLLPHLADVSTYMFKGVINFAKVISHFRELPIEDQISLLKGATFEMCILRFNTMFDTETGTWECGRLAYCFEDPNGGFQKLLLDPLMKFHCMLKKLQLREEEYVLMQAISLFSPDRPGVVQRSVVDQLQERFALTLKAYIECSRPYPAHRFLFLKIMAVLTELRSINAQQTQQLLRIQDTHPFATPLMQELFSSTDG

`C=CCOCC(CO)(COCC=C)COCC=C`: the Potency entry in experiment [1] and in experiment [5] was “inactive” in each case. For the same molecule, the Potency is 0.717 µM (active) in experiment [2], 7.17 µM (active) in experiment [3], 25.5 µM (active) in experiment [4] and 10.1 µM (active) in experiment [6].

As to `CCCCCCCCCCCCC`, the Potency entry in experiment [1], in experiment [2], in experiment [3], in experiment [4], in experiment [5] and in experiment [6] was “inactive” throughout.

`CCC(C)N` (configuration not stated): the Potency entry in experiment [1], in experiment [2], in experiment [3], in experiment [4], in experiment [5] and in experiment [6] was “inactive” in each case.

Turning to `CCCCOC(=O)C(=O)OCCCC`, the Potency result in experiment [1], in experiment [2], in experiment [3], in experiment [4], in experiment [5] and in experiment [6] was “inactive” each time.

Take `Nc1c(NC/C=C\COc2cc(CN3CCCCC3)ccn2)c(=O)c1=O`: the Potency in experiment [1] was 12 µM (active); in experiment [6], 6.74 µM (active). Besides, the activity change, negative = inhibition in experiment [2] was -27.3% [at 23.6 µM]; in experiment [3] it was -15.9% [at 23.6 µM]; in experiment [4], 11.8% [at 23.6 µM]; in experiment [5] it was 0.241% [at 15.8 µM].

Turning to `C=C[Si](C)(C)O[Si](C)(C)C=C`, the Potency entry in experiment [1], in experiment [2], in experiment [3], in experiment [4], in experiment [5] and in experiment [6] was “inactive” in each case.

On to `BrC/C=C/CBr`, for which the activity change, negative = inhibition in experiment [1] is -5.12% [at 23.6 µM]; in experiment [2] it was -2.14% [at 23.6 µM]; in experiment [3] it was -9.58% [at 23.6 µM]; in experiment [4], -13.1% [at 23.6 µM]; in experiment [5], 3.44% [at 15.8 µM]; in experiment [6] it was 0.976% [at 23.6 µM].

As for `CCCCCCCCCCCCOC(C)=O`, the Potency entry in experiment [1], in experiment [2], in experiment [3], in experiment [4], in experiment [5] and in experiment [6] was “inactive” throughout.

As to `O=CN1CCOCC1`, the Potency result in experiment [1], in experiment [2], in experiment [3], in experiment [5] and in experiment [6] was “inactive” throughout. In addition, the Potency in experiment [4] was 44.8 µM (active).

For `CO[Si](CCCS)(OC)OC`, the Potency result in experiment [1], in experiment [2], in experiment [3], in experiment [4] and in experiment [5] was “inactive” in each case.

Regarding `O=C(O)Cc1cccc(-c2cc(CCCCCCc3ccc(O[C@H]4O[C@H](CO)[C@@H](O)[C@H](O)[C@@H]4O)c(-c4cccc(CC(=O)O)c4)c3)ccc2O[C@H]2O[C@H](CO)[C@@H](O)[C@H](O)[C@@H]2O)c1`, the activity change, negative = inhibition was 0.276% [at 0.435 µM] in experiment [1]; 11.7% [at 0.435 µM] in experiment [2]; 0.681% [at 0.435 µM] in experiment [3]; -0.131% [at 0.435 µM] in experiment [4]; -0.102% [at 0.29 µM] in experiment [5]; 0.205% [at 0.435 µM] in experiment [6].

Take `Cc1ccc2c(c1)c1c3n2CCNC3CCC1` (configuration not stated): the max activation in experiment [7] is -0.806%. For the same molecule, in experiment [5], the Potency result was “inactive”.

On to `C=CCOc1c(Br)cc(C(C)(C)c2cc(Br)c(OCC=C)c(Br)c2)cc1Br`, for which the Potency result in experiment [1], in experiment [3], in experiment [4], in experiment [5] and in experiment [6] was “inactive” each time. For the same molecule, in experiment [2], the Potency was 24.6 µM (active).

As to `CC(=O)c1ccc2c(c1)CCCC2`, the Potency result in experiment [1], in experiment [3], in experiment [5] and in experiment [6] was “inactive” in each case. The results for the Potency in experiment [2] and in experiment [4] were 79.6 µM (active) and 35.6 µM (active), respectively.

For `c1ccccc1`, the Potency entry in experiment [1], in experiment [2], in experiment [3], in experiment [4], in experiment [5] and in experiment [6] was “inactive” each time.

With `CC(C)(c1ccc(Oc2ccc3c(c2)C(=O)OC3=O)cc1)c1ccc(Oc2ccc3c(c2)C(=O)OC3=O)cc1`, the figures for the Potency in experiment [1] and in experiment [4] were 39.7 µM (active) and 70.6 µM (active), respectively. Moreover, the Potency result in experiment [2], in experiment [3], in experiment [5] and in experiment [6] was “inactive” in each case.

Take `C=C(C)C(=O)OC1CC(C)CC(C)(C)C1` (configuration not stated): the Potency result in experiment [1], in experiment [2], in experiment [3], in experiment [5] and in experiment [6] was “inactive” each time. The Potency in experiment [4] was 31.7 µM (active).

As for `C=C(C)[C@@H]1CC[C@@H](C)C[C@@H]1O`, the Potency entry in experiment [1], in experiment [2], in experiment [3], in experiment [5] and in experiment [6] was “inactive” each time. Besides, the Potency in experiment [4] was 39.9 µM (active).

Turning to `CC(=O)OCC(=O)[C@@]1(O)[C@H](OC(C)=O)C[C@H]2[C@@H]3CCC4=CC(=O)C=C[C@]4(C)[C@@]3(F)[C@@H](O)C[C@@]21C`, the Potency entry in experiment [1], in experiment [2], in experiment [3], in experiment [4] and in experiment [5] was “inactive” in each case.

`CCCCCC1Nc2cc(C(F)(F)F)c(S(N)(=O)=O)cc2S(=O)(=O)N1` (configuration not stated): the figures for the Potency in experiment [1], in experiment [3] and in experiment [5] were 13.8 µM (active), 1.55 µM (active) and 23.9 µM (active), respectively. The Potency result in experiment [2] and in experiment [4] was “inactive” each time.

Consider `CC(C)COC(=O)CC(C(=O)OCC(C)C)S(=O)(=O)O` (configuration not stated), for which the Potency result in experiment [1], in experiment [2], in experiment [4], in experiment [5] and in experiment [6] was “inactive” each time. Further, in experiment [3], the Potency was 31.7 µM (active).

As for `CC(CC(=O)O)CC(C)(C)C` (configuration not stated), the Potency result in experiment [1], in experiment [2], in experiment [3], in experiment [4], in experiment [5] and in experiment [6] was “inactive” each time.

For `CCCCCCCCCCCCCCCCCCN(C)C`, the Potency entry in experiment [1], in experiment [2], in experiment [3], in experiment [4], in experiment [5] and in experiment [6] was “inactive” in each case.

`CC(=O)OC(C(=O)c1ccccc1)c1ccccc1` (configuration not stated): the Potency was 35.7 µM (active) in experiment [1], 8.98 µM (active) in experiment [2], 31.9 µM (active) in experiment [3] and 40.1 µM (active) in experiment [4]. The Potency result in experiment [5] and in experiment [6] was “inactive” each time.

With `Nc1nc(=O)n([C@@H]2O[C@H](CO)[C@@H](O)[C@@H]2F)cc1I`, the Potency result in experiment [1], in experiment [2], in experiment [3], in experiment [4], in experiment [5] and in experiment [6] was “inactive” in each case.

On to `CCC(C)(C)C1CCC(=O)CC1`, for which the Potency entry in experiment [1], in experiment [2], in experiment [3], in experiment [4], in experiment [5] and in experiment [6] was “inactive” throughout.

As to `CCCCCCCC/C=C\CCCCCCCC(=O)OC[C@@H](O)[C@H]1OC[C@H](O)[C@H]1O`, the Potency result in experiment [1], in experiment [2], in experiment [4], in experiment [5] and in experiment [6] was “inactive” throughout. For the same molecule, the Potency in experiment [3] is 31.7 µM (active).

Regarding `OCCCCCCCl`, the Potency entry in experiment [1], in experiment [2], in experiment [3], in experiment [4], in experiment [5] and in experiment [6] was “inactive” throughout.

With `CC(C)COC(=O)COc1ccc(Cl)cc1Cl`, the Potency result in experiment [1] and in experiment [6] was “inactive” each time. Further, the figures for the Potency in experiment [2], in experiment [3] and in experiment [4] were 56.3 µM (active), 31.7 µM (active) and 20 µM (active), respectively.

Turning to `COC(=O)CCC(=O)O`, the Potency entry in experiment [1], in experiment [2], in experiment [3], in experiment [4], in experiment [5] and in experiment [6] was “inactive” in each case.
